# Measured values as given in PubChem BioAssay (NCATS).
# Values joined by “and” are separate entries in the source; they are usually repeats but may differ in a detail not shown here. Equal entries are not always repeated. Values without a mark were called inactive. Inconclusive results are not listed. Entries that show only a call come without a potency. Active and inactive are the calls of the source. Unless noted, the call rests on the fitted dose curve; in most records, active means well fitted curve in the direction sought with a large enough effect; inconclusive means small, poorly fitted or top-dose-only effect, or another doubt; inactive means no such curve, though single readings can be large; an effect the other way counts as inactive or inconclusive.
# Key:
# HeLa = test: Primary qHTS to identify gynecologic anti-cancer compounds using libraries of approved drugs and bioactive compounds (AID 1345084); conditions: Gynecologic cancer cell panel viability, ATPlite luminescence, 48 h; series mostly up to 57.5 µM; further: nearly all actives have a fitted effect of over 55% in size; further: potency means the concentration at half of the fitted maximal effect
# Method in brief: (§1)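 Luminescence from the ATPlite ATP-monitoring reagent indicates viable cell number; lower signal means cytotoxicity. Cells received compound 16 h after seeding and were exposed for 48 h across five concentrations.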
# Hek293T = test: as above; conditions: Gynecologic cancer cell panel viability, ATPlite luminescence, 48 h, control line for the selectivity index; series mostly up to 57.5 µM
# Method in brief: as §1
# JEG-3 = test: as above; conditions: Gynecologic cancer cell panel viability, ATPlite luminescence, 48 h; series mostly up to 57.5 µM
# Method in brief: as §1
# OV90 = test: as above; conditions: Gynecologic cancer cell panel viability, ATPlite luminescence, 48 h; series mostly up to 57.5 µM
# Method in brief: as §1
# PA-1 = test: as above; conditions: Gynecologic cancer cell panel viability, ATPlite luminescence, 48 h; series mostly up to 57.5 µM
# Method in brief: as §1
# Tov-21-G = test: as above; conditions: Gynecologic cancer cell panel viability, ATPlite luminescence, 48 h; series mostly up to 57.5 µM
# Method in brief: as §1
# Tov112D = test: as above; conditions: Gynecologic cancer cell panel viability, ATPlite luminescence, 48 h; series mostly up to 57.5 µM
# Method in brief: as §1
# Es-2 = test: as above; conditions: Gynecologic cancer cell panel viability, ATPlite luminescence, 48 h; series mostly up to 57.5 µM
# Method in brief: as §1
# SKOV3 = test: as above; conditions: Gynecologic cancer cell panel viability, ATPlite luminescence, 48 h; series mostly up to 57.5 µM
# Method in brief: as §1
# [1] = qHTS assay to identify inhibitors of the type 1 interferon - major histocompatibility complex class I in skeletal muscle: Counter screen cell viability and HiBit confirmation (AID 1347412); conditions: iHSKM muscle cells + IFN-b, HiBiT or CellTiter-Glo, 24 h; HiBiT; further: potency means the concentration at half of the fitted maximal effect; nearly all actives have a fitted effect of over 60% in size
# Method in brief: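 Human myoblast knock-in line, 4.0 ng/ml IFN-beta stimulation, 24 h compound treatment. Endpoints: HiBiT lytic luminescence (HLA-B level) and CellTiter Glo (ATP). Dosing 12 concentrations, 3-fold steps, 46 uM highest final.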
# [2] = Drug repurposing screens with cells derived from glioblastoma tumor samples (AID 1345199); conditions: GBM patient neurospheres viability, ATP luminescence, 48 h; further: nearly all actives have a fitted effect of over 40% in size; further: potency means the concentration at half of the fitted maximal effect
# Method in brief: (§2)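 Four patient lines of CD133+ GBM neurospheres were screened at several concentrations; hits were retested in those lines plus three slower-growing GBM lines, using 48-hour treatment and ATP-based viability.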
# astro = test: as above; conditions: viability, ATP luminescence, 48 h; series mostly up to 45.9 µM
# Method in brief: as §2
# [3] = molecular target: Nuclear receptor subfamily 1 group I member 2 (Rattus norvegicus) (UniProt Q9R1A7); test: qHTS assay for small molecule activators of the rat pregnane X receptor (rPXR) signaling pathway (AID 651751; call rule not given here); conditions: rPXR reporter cells, luciferase (One-Glo), 24 h
# [4] = qHTS assay for small molecule activators of the human pregnane X receptor (PXR) signaling pathway (AID 720659; call rule not given here)
# Sequence of Nuclear receptor subfamily 1 group I member 2 (Rattus norvegicus) (Q9R1A7 whole entry, looked up): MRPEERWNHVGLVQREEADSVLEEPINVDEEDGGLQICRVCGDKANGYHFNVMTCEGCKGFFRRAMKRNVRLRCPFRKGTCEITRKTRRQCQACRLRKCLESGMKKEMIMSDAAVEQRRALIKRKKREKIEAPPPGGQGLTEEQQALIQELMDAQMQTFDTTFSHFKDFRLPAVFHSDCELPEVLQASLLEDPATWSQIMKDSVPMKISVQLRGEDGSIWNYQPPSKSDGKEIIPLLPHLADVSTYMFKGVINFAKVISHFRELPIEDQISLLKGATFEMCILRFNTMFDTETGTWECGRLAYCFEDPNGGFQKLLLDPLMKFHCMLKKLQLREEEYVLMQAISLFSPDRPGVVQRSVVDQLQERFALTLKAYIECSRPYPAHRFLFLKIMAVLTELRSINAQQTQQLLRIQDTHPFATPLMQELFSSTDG
structure (smiles),measurement,setting,value
CC[C@@H](c1ccc(F)c(F)c1)n1c(C(=O)OC)c(-c2ccno2)[nH]c1=S,Potency,HeLa,inactive
same,Potency,Hek293T,inactive
same,Potency,JEG-3,inactive
same,Potency,OV90,inactive
same,Potency,PA-1,inactive
same,Potency,Tov-21-G,inactive
same,Potency,Tov112D,inactive
CCc1nc(C(N)=O)c(Nc2ccc(N3CCC(N4CCN(C)CC4)CC3)c(OC)c2)nc1NC1CCOCC1,Potency,Es-2,inactive
same,Potency,HeLa,3.55 µM (active)
same,Potency,JEG-3,inactive
same,Potency,OV90,inactive
same,Potency,PA-1,2.24 µM (active)
same,Potency,SKOV3,1.12 µM (active)
Cc1ccc(Sc2cncc3sc(C(N)=O)cc23)cc1,Potency,Es-2,inactive
same,Potency,HeLa,inactive
same,Potency,Hek293T,inactive
same,Potency,OV90,inactive
same,Potency,PA-1,inactive
same,Potency,SKOV3,inactive
same,Potency,Tov112D,inactive
CC(CO[C@@H]1O[C@H](COC(=O)/C=C/c2ccc(O)c(O)c2)[C@@H](O)[C@H](O)[C@H]1O)C1(O)COC(=O)C1 (stereo not given in full),Potency,Es-2,inactive
same,Potency,HeLa,inactive
same,Potency,Hek293T,inactive
same,Potency,OV90,inactive
same,Potency,PA-1,inactive
same,Potency,SKOV3,inactive
same,Potency,Tov-21-G,inactive
same,Potency,Tov112D,inactive
C=C[C@@]1(C)CC(=O)C2[C@](C)(O1)[C@@H](OC(C)=O)[C@@H](O)[C@H]1C(C)(C)CCC[C@]21C (stereo not given in full),"activity change, negative = cytotoxicity",Es-2,1.29% [at 11.6 µM]
same,"activity change, negative = cytotoxicity",HeLa,4.53% [at 11.6 µM]
same,"activity change, negative = cytotoxicity",Hek293T,-0.239% [at 11.6 µM]
same,"activity change, negative = cytotoxicity",JEG-3,7.71% [at 11.6 µM]
same,"activity change, negative = cytotoxicity",PA-1,5.09% [at 11.6 µM]
same,"activity change, negative = cytotoxicity",Tov-21-G,0.473% [at 11.6 µM]
same,"activity change, negative = cytotoxicity",Tov112D,4.2% [at 11.6 µM]
COc1cc(N2CCC(N(C)C)CC2)ccc1Nc1ncc(Cl)c(Nc2ccccc2P(C)(C)=O)n1,Potency,Es-2,11.2 µM (active)
same,Potency,HeLa,3.16 µM (active)
same,Potency,Hek293T,10 µM (active)
same,Potency,OV90,1.58 µM (active)
same,Potency,PA-1,8.91 µM (active)
same,Potency,SKOV3,3.55 µM (active)
same,Potency,Tov-21-G,7.08 µM (active)
same,Potency,Tov112D,10 µM (active)
same,Potency,[1],3.13 µM (active)
O=C(O)C[C@@H](NC(=O)c1cc(-c2ccc(-c3ccncc3)cc2)cs1)c1ccccc1,Potency,HeLa,inactive
same,Potency,Hek293T,inactive
same,Potency,JEG-3,inactive
same,Potency,OV90,inactive
same,Potency,PA-1,inactive
same,Potency,SKOV3,inactive
same,Potency,Tov112D,inactive
CON(C)C(=O)N1N=C(c2cc(F)ccc2F)S[C@@]1(CCCN)c1ccccc1,Potency,OV90,inactive
same,Potency,SKOV3,inactive
Cc1nc2c(-c3cnc(N)nc3)nc(N3CCOCC3)nc2n1C(C)C,Potency,HeLa,1.58 µM (active)
same,Potency,Hek293T,0.708 µM (active)
same,Potency,OV90,1.12 µM (active)
same,Potency,PA-1,2 µM (active)
same,Potency,SKOV3,0.562 µM (active)
same,Potency,Tov-21-G,0.631 µM (active)
Cc1cn2c(N)c(Cl)cc(C(=O)NCC3CCN(CC(C)C)CC3)c2n1,Potency,Es-2,inactive
same,Potency,HeLa,inactive
same,Potency,Hek293T,inactive
same,Potency,JEG-3,inactive
same,Potency,PA-1,inactive
same,Potency,SKOV3,inactive
same,Potency,Tov-21-G,inactive
same,Potency,Tov112D,inactive
CCn1c2ccccc2c2cc(CNC)ccc21,Potency,Es-2,inactive
same,Potency,HeLa,inactive
same,Potency,Hek293T,inactive
same,Potency,JEG-3,inactive
same,Potency,PA-1,inactive
same,Potency,SKOV3,inactive
same,Potency,Tov-21-G,inactive
same,Potency,Tov112D,inactive
N[C@H](C(=O)O)[C@@H]1CC(Cl)=NO1,Potency,[2]; tumour line C,6.51 µM (active)
CN1CCC(CN2c3ccccc3Sc3ccccc32)C1 (stereo not given),Potency,[2]; tumour line D,17.8 µM (active)
C=C(NC(=O)C(=C)NC(=O)c1csc(C2=N[C@@H]3c4csc(n4)[C@H]4NC(=O)c5csc(n5)[C@H]([C@](C)(O)[C@@H](C)O)NC(=O)[C@H]5CSC(=N5)C(=CC)NC(=O)C([C@@H](C)O)NC(=O)c5csc(n5)[C@]3(CC2)NC(=O)[C@H](C)NC(=O)C(=C)NC(=O)[C@H](C)NC(=O)C([C@@H](C)CC)NC2C=Cc3c([C@H](C)O)cc(nc3C2O)C(=O)O[C@@H]4C)n1)C(N)=O (stereo not given in full),Potency,[2]; tumour line D,14.1 µM (active)
CC(O)CO (stereo not given),"activity, negative = cell killing","[2]; at 45.9 µM (top of the series), tumour line B",0.179%
same,"activity, negative = cell killing","[2]; at 45.9 µM (top of the series), tumour line D",10.5%
same,"activity, negative = cell killing","[2]; at 46 µM (top of the series), tumour line A",-19.9%
same,"activity, negative = cell killing","[2]; at 46.1 µM (top of the series), tumour line C",-8.89%
same,Potency,astro,inactive
same,max response,[3],-2.73% and 0.891%
same,outcome,[4],inactive
